# This excerpt belongs to a sample that is enriched for the strongest signals.
# B1: PX14367A-bth-493-35-493 (Bacteroides thetaiotaomicron) (protein)
# chain: VSSDQVAVAGNAERLFNGAWYNLFEYGTTYANIGYRALQCQDDMMASDVVSRPKYGFNSSYQFNDVAIPSDGRTSFAWYLIYKTIDNCNTAISIKGDSEELRQAQGQALALRAFCYLHLVQHYQFTYLKDKDAPCVPIYTEPTTSGTKPKGKSTVAQVYQQIFDDLNLAQDYLTNYVRKGDGQKFKPNTDVVNGLMARAYLLTGQWGEAAKAAEAARKGYSLMTTTAEYEGFNNISNKEWIWGSPQTLSQSDASYNFYYLDATYVGAYSSFMADPHLMDTFVKGDIRLPLFQWMREGYLGYKKFHMRSDDTADLVLMRSAEMYLIEAEAKVRDGVALDQAVAPLNTLRTARGVGNYDVTGKTKEQVIDEILMERRRELWGEGFGITDVLRNQKAVERMALSEDMQKTEVDCWQEGGSFAKRNPLGHWFLNFPDGKAFSANSSYYLYAIPEKEINANPNL
# B2: SLR2P3F12 (Tachypleus tridentatus), TAL2_TACTR (protein)
# chain: MEKGTPPTHDSDNWMGRAKKIGNGGWNQFQFLFFDPNGYLYAVSKDKLYKASPPQSDTDNWIARATEIGSGGWSGFKSLFFHPNGYLYAVHGQRLYKALPPVSNQD
# How the values were obtained:
# Test in all cases: glycan array binding signal (z-score within array); higher = stronger binding
# Conditions in all cases: glycan notation: IUPAC condensed, linker removed
# Gal3S6S(b1-4)GlcNAc6S = molecular target: Gal3S6S(b1-4)GlcNAc6S
# Method in brief: (§1)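 Glycan array binding is given as a within-array Z-score, which can be read as non-binding when negative. The arrays, 3228 of them, came from the Consortium for Functional Glycomics database and were retained only where the protein sequence was available. Z-scores were averaged across arrays of the same protein sequence at different concentrations or buffers and across linkers.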
# [1] = molecular target: GalNAc(b1-3)Gal(a1-4)Gal(b1-4)GlcNAc
# Method in brief: as §1
# [2] = molecular target: GlcNAc(a1-4)Gal(b1-4)GalNAc
# Method in brief: as §1
# [3] = molecular target: GlcNAc(b1-2)Man(a1-3)[GlcNAc(b1-4)][GlcNAc(b1-2)Man(a1-6)]Man(b1-4)GlcNAc(b1-4)[Fuc(a1-6)]GlcNAc
# Method in brief: as §1
# [4] = molecular target: GlcNAc(b1-3)Gal(b1-4)GlcNAc(b1-3)Gal(b1-4)GlcNAc(b1-2)Man(a1-3)[GlcNAc(b1-3)Gal(b1-4)GlcNAc(b1-3)Gal(b1-4)GlcNAc(b1-2)Man(a1-6)]Man(b1-4)GlcNAc(b1-4)GlcNAc
# Method in brief: as §1
# [5] = molecular target: GlcNAc6S(b1-3)Gal(b1-4)GlcNAc
# Method in brief: as §1
# Man(a1-2)Man(a1-3)Man = molecular target: Man(a1-2)Man(a1-3)Man
# Method in brief: as §1
# [6] = molecular target: Man(a1-2)Man(a1-3)[Man(a1-6)]Man(a1-6)[Man(a1-2)Man(a1-3)]Man(b1-4)GlcNAc(b1-4)GlcNAc
# Method in brief: as §1
# [7] = molecular target: Man(a1-3)[Man(a1-6)]Man(b1-4)GlcNAc(b1-4)GlcNAc
# Method in brief: as §1
# [8] = molecular target: Neu5Ac(a2-3)Gal(b1-3)GalNAc
# Method in brief: as §1
# [9] = molecular target: Neu5Ac(a2-3)Gal(b1-3)GalNAc(b1-4)[Neu5Ac(a2-8)Neu5Ac(a2-3)]Gal(b1-4)Glc
# Method in brief: as §1
# [10] = molecular target: Neu5Ac(a2-3)Gal(b1-3)GlcNAc(b1-3)GalNAc
# Method in brief: as §1
# [11] = molecular target: Neu5Ac(a2-3)Gal(b1-4)GlcNAc(b1-3)Gal(b1-4)GlcNAc(b1-3)Gal(b1-4)GlcNAc
# Method in brief: as §1
# [12] = molecular target: Neu5Ac(a2-3)Gal(b1-4)GlcNAc(b1-3)Gal(b1-4)GlcNAc(b1-3)Gal(b1-4)GlcNAc(b1-2)Man(a1-3)[Neu5Ac(a2-3)Gal(b1-4)GlcNAc(b1-3)Gal(b1-4)GlcNAc(b1-3)Gal(b1-4)GlcNAc(b1-2)Man(a1-6)]GalNAc
# Method in brief: as §1
# [13] = molecular target: Neu5Ac(a2-3)Gal(b1-4)[Fuc(a1-3)]GlcNAc(b1-2)Man
# Method in brief: as §1
# [14] = molecular target: Neu5Ac(a2-3)[GalNAc(b1-4)]Gal(b1-4)Glc
# Method in brief: as §1
# [15] = molecular target: Neu5Ac(a2-6)Gal(b1-4)GlcNAc(b1-2)Man(a1-3)[Man(a1-6)]Man(b1-4)GlcNAc(b1-4)GlcNAc
# Method in brief: as §1
# [16] = molecular target: Neu5Ac(a2-6)Gal(b1-4)GlcNAc(b1-2)[Neu5Ac(a2-6)Gal(b1-4)GlcNAc(b1-4)]Man(a1-3)[GlcNAc(b1-4)][Neu5Ac(a2-6)Gal(b1-4)GlcNAc(b1-4)Man(a1-6)]Man(b1-4)GlcNAc(b1-4)GlcNAc
# Method in brief: as §1
# [17] = molecular target: Neu5Ac(a2-6)Gal(b1-4)GlcNAc(b1-3)Gal(b1-4)GlcNAc(b1-2)Man(a1-3)[Neu5Ac(a2-6)Gal(b1-4)GlcNAc(b1-3)Gal(b1-4)GlcNAc(b1-2)Man(a1-6)]GalNAc
# Method in brief: as §1
# [18] = molecular target: Neu5Ac(a2-6)Gal(b1-4)GlcNAc(b1-3)[Neu5Ac(a2-6)Gal(b1-4)GlcNAc(b1-6)]GalNAc
# Method in brief: as §1
# [19] = molecular target: Neu5Ac(a2-6)Gal(b1-4)GlcNAc(b1-6)[Gal(b1-3)]GalNAc
# Method in brief: as §1
# [20] = molecular target: Neu5Ac(a2-6)GalNAc(b1-4)GlcNAc
# Method in brief: as §1
# [21] = molecular target: Neu5Ac(a2-8)Neu5Ac(a2-3)[Gal(b1-3)GalNAc(b1-4)]Gal(b1-4)Glc
# Method in brief: as §1
# [22] = molecular target: Neu5Ac(a2-8)Neu5Gc(a2-3)Gal(b1-4)GlcNAc
# Method in brief: as §1
# [23] = molecular target: Fuc(a1-2)Gal6S(b1-4)Glc6S
# Method in brief: as §1
# [24] = molecular target: Fuc(a1-2)[Gal(a1-3)]Gal(b1-4)GlcNAc
# Method in brief: as §1
# [25] = molecular target: Fuc(a1-2)[GalNAc(a1-3)]Gal(b1-3)GlcNAc
# Method in brief: as §1
# [26] = molecular target: Fuc(a1-2)[GalNAc(a1-4)]Gal(b1-4)GlcNAc
# Method in brief: as §1
# Fuc(a1-3)GlcNAc = molecular target: Fuc(a1-3)GlcNAc
# Method in brief: as §1
# [27] = molecular target: Fuc(a1-3)[Gal(b1-4)]GlcNAc(b1-2)Man(a1-6)[Gal(b1-4)GlcNAc(b1-2)Man(a1-3)]Man(b1-4)GlcNAc(b1-4)GlcNAc
# Method in brief: as §1
# Fuc(a1-4)GlcNAc = molecular target: Fuc(a1-4)GlcNAc
# Method in brief: as §1
# [28] = molecular target: Gal(a1-3)[Gal(a1-4)]Gal(b1-4)GlcNAc
# Method in brief: as §1
# Gal(a1-4)Gal(b1-4)Glc = molecular target: Gal(a1-4)Gal(b1-4)Glc
# Method in brief: as §1
# [29] = molecular target: Gal(b1-4)GalNAc(a1-3)[Fuc(a1-2)]Gal(b1-4)GlcNAc
# Method in brief: as §1
# Gal(b1-4)Glc = molecular target: Gal(b1-4)Glc
# Method in brief: as §1
# Gal(b1-4)Glc6S = molecular target: Gal(b1-4)Glc6S
# Method in brief: as §1
# [30] = molecular target: GlcNAc(a1-3)Gal(b1-4)GlcNAc
# Method in brief: as §1
# [31] = molecular target: GlcNAc(a1-6)Gal(b1-4)GlcNAc
# Method in brief: as §1
# Neu5Ac(a2-3)Gal = molecular target: Neu5Ac(a2-3)Gal
# Method in brief: as §1
# [32] = molecular target: Neu5Ac(a2-3)Gal(b1-4)[Fuc(a1-3)]GlcNAc(b1-3)Gal(b1-4)GlcNAc
# Method in brief: as §1
# [33] = molecular target: Neu5Ac(a2-3)Gal(b1-4)[Fuc(a1-3)]GlcNAc(b1-6)[Gal(b1-3)]GalNAc
# Method in brief: as §1
# [34] = molecular target: Neu5Ac(a2-3)GalNAc(b1-4)GlcNAc
# Method in brief: as §1
# Neu5Ac(a2-6)Gal(b1-4)Glc = molecular target: Neu5Ac(a2-6)Gal(b1-4)Glc
# Method in brief: as §1
# [35] = molecular target: Neu5Ac(a2-6)Gal(b1-4)GlcNAc
# Method in brief: as §1
# [36] = molecular target: Neu5Ac(a2-6)Gal(b1-4)GlcNAc(b1-2)Man(a1-3)[Gal(b1-4)GlcNAc(b1-2)Man(a1-6)]Man(b1-4)GlcNAc(b1-4)GlcNAc
# Method in brief: as §1
# [37] = molecular target: Neu5Ac(a2-6)Gal(b1-4)GlcNAc(b1-2)Man(a1-3)[GlcNAc(b1-2)Man(a1-6)]Man(b1-4)GlcNAc(b1-4)GlcNAc
# Method in brief: as §1
# [38] = molecular target: Neu5Ac(a2-6)Gal(b1-4)GlcNAc(b1-2)Man(a1-3)[Neu5Ac(a2-6)Gal(b1-4)GlcNAc(b1-2)Man(a1-6)]Man(b1-4)GlcNAc(b1-4)GlcNAc
# Method in brief: as §1
# [39] = molecular target: Neu5Ac(a2-6)Gal(b1-4)GlcNAc(b1-2)Man(a1-6)[GlcNAc(b1-2)Man(a1-3)]Man(b1-4)GlcNAc(b1-4)GlcNAc
# Method in brief: as §1
# [40] = molecular target: Neu5Ac(a2-6)Gal(b1-4)GlcNAc6S
# Method in brief: as §1
binder,measurement,setting,value
B1,glycan array binding signal (z-score),Gal3S6S(b1-4)GlcNAc6S,0.726
same,glycan array binding signal (z-score),[1],4.2
same,glycan array binding signal (z-score),[2],-0.551
same,glycan array binding signal (z-score),[3],-0.396
same,glycan array binding signal (z-score),[4],1.06
same,glycan array binding signal (z-score),[5],-0.213
same,glycan array binding signal (z-score),Man(a1-2)Man(a1-3)Man,0.44
same,glycan array binding signal (z-score),[6],-0.608
same,glycan array binding signal (z-score),[7],0.166
same,glycan array binding signal (z-score),[8],-0.407
same,glycan array binding signal (z-score),[9],-0.448
same,glycan array binding signal (z-score),[10],-0.042
same,glycan array binding signal (z-score),[11],-0.083
same,glycan array binding signal (z-score),[12],1.29
same,glycan array binding signal (z-score),[13],-0.443
same,glycan array binding signal (z-score),[14],-0.325
same,glycan array binding signal (z-score),[15],0.504
same,glycan array binding signal (z-score),[16],-0.361
same,glycan array binding signal (z-score),[17],6.47
same,glycan array binding signal (z-score),[18],-0.601
same,glycan array binding signal (z-score),[19],0.377
same,glycan array binding signal (z-score),[20],-0.719
same,glycan array binding signal (z-score),[21],-0.3
same,glycan array binding signal (z-score),[22],11.1
B2,glycan array binding signal (z-score),[23],-0.343
same,glycan array binding signal (z-score),[24],-0.417
same,glycan array binding signal (z-score),[25],0.556
same,glycan array binding signal (z-score),[26],2.01
same,glycan array binding signal (z-score),Fuc(a1-3)GlcNAc,-0.301
same,glycan array binding signal (z-score),[27],0.218
same,glycan array binding signal (z-score),Fuc(a1-4)GlcNAc,1.42
same,glycan array binding signal (z-score),[28],0.143
same,glycan array binding signal (z-score),Gal(a1-4)Gal(b1-4)Glc,-0.342
same,glycan array binding signal (z-score),[29],-0.208
same,glycan array binding signal (z-score),Gal(b1-4)Glc,2.75
same,glycan array binding signal (z-score),Gal(b1-4)Glc6S,-0.248
same,glycan array binding signal (z-score),[30],5.11
same,glycan array binding signal (z-score),[31],13.2
same,glycan array binding signal (z-score),Neu5Ac(a2-3)Gal,-0.415
same,glycan array binding signal (z-score),[32],-0.203
same,glycan array binding signal (z-score),[33],2.75
same,glycan array binding signal (z-score),[34],0.435
same,glycan array binding signal (z-score),Neu5Ac(a2-6)Gal(b1-4)Glc,-0.125
same,glycan array binding signal (z-score),[35],-0.317
same,glycan array binding signal (z-score),[36],-0.422
same,glycan array binding signal (z-score),[37],-0.235
same,glycan array binding signal (z-score),[38],0.131
same,glycan array binding signal (z-score),[39],1.27
same,glycan array binding signal (z-score),[40],0.194
